# Measurements published in ChEMBL document CHEMBL3988442, “University of Dundee, Small-Polar-MMV Screening Library” (2021).
# For some of these results: Measured potencies and affinities stand elsewhere.
# How the values were obtained:
# Design in all cases: scale not given: direction of the effect not stated beside the values
# [1] = target: Protein translocase subunit SecA (Escherichia coli (strain K12)) (UniProt P10408); test: Assay to Identify E. coli SecA ATPase Inhibitors; type: functional; conditions: 30 µM
# Sequence of Protein translocase subunit SecA (Escherichia coli (strain K12)) (P10408 whole entry): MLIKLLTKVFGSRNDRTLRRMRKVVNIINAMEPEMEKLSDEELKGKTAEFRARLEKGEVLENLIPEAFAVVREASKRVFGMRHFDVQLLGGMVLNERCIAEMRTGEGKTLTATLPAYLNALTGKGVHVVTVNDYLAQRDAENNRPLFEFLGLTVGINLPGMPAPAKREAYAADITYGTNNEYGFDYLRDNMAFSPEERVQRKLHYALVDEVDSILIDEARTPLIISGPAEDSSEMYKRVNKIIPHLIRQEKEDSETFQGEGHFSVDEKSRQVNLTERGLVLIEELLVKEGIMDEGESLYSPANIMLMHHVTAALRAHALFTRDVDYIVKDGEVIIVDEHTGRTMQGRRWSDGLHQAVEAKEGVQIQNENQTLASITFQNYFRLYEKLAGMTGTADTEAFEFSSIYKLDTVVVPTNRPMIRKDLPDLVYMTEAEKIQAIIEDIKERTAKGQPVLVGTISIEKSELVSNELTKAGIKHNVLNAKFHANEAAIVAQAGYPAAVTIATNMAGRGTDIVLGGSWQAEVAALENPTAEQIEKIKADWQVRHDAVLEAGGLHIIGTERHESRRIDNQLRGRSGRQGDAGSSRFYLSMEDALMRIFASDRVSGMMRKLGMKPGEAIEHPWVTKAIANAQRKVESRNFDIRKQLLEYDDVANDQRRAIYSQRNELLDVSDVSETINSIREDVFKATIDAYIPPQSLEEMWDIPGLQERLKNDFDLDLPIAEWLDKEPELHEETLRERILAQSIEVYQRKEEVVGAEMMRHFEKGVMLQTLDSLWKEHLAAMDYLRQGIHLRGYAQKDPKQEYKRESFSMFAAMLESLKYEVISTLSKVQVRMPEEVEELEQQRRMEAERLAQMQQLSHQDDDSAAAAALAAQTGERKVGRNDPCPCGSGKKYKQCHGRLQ
# [2] = target: T1, Ubiquitin-activating enzyme e1, putative (Leishmania donovani (strain BPK282A1)) (UniProt E9BSI1); test: Leishmania donovani Ubiquitin Activating Enzyme (LdE1); type: functional; conditions: 30 µM
# T1 sequence (whole entry): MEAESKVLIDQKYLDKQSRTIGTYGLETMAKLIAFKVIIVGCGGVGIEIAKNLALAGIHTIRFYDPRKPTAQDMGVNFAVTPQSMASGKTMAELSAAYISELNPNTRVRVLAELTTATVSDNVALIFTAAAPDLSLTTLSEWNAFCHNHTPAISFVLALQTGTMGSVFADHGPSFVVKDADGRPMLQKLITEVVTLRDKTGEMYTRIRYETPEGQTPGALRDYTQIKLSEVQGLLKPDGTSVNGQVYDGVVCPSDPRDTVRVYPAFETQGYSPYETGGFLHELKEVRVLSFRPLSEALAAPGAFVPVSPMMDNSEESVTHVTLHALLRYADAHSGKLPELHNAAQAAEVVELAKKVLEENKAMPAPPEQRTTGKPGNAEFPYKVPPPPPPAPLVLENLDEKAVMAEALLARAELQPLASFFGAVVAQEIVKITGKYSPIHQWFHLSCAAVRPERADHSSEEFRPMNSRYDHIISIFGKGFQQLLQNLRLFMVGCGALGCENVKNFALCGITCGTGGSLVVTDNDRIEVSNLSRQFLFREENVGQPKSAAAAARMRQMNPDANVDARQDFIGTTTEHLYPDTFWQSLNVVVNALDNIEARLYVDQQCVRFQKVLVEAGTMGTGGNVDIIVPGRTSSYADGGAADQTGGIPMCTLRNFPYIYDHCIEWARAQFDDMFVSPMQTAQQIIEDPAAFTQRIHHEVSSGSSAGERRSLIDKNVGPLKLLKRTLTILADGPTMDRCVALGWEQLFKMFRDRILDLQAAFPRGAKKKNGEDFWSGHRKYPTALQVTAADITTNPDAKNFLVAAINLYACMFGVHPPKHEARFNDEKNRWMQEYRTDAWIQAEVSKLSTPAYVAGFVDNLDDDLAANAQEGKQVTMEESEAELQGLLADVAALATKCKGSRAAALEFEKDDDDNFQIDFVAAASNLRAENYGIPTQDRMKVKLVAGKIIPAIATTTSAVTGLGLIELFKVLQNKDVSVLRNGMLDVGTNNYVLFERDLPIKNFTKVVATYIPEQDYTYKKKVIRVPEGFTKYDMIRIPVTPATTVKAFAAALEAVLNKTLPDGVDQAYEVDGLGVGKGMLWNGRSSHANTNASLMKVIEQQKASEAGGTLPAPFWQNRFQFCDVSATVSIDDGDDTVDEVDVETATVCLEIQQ
# [3] = target: AMP-activated protein kinase, AMPK (Homo sapiens) (UniProt P54646+O43741+P54619+Q9UGJ0+Q9Y478+Q13131+Q9UGI9); test: AMP-dependent Kinase enzyme assay. An in vitro enzyme assay that detects ADP turnover that is directly proportional to AMPK activity. This uses naive AMPK that is activated during the assay with MK-8722; type: functional; conditions: 30 µM
# [4] = target: Sialic acid-binding Ig-like lectin 9 (Homo sapiens) (UniProt Q9Y336); test: Hs-Siglec9 ALPHAscreen SOP 20170721; conditions: 10 µM
# Sequence of Sialic acid-binding Ig-like lectin 9 (Homo sapiens) (Q9Y336 whole entry): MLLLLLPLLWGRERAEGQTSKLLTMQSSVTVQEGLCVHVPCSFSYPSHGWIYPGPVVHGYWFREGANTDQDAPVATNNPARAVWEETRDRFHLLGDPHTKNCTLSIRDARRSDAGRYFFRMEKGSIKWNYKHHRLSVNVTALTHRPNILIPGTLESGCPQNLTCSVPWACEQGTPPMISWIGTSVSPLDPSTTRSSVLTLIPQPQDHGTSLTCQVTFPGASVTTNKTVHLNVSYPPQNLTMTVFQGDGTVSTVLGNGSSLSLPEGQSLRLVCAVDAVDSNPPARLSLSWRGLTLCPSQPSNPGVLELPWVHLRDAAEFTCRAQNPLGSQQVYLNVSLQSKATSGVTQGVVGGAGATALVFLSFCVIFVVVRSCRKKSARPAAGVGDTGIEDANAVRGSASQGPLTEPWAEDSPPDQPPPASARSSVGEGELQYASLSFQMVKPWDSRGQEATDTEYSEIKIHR
# Trypanosoma cruzi = test: Trypanosoma cruzi phosphomannomutase and mannose-1-phosphate guanylyltransferase assay; type: functional; conditions: 10 µM
# [5] = target: T2, Arginase-2, mitochondrial (Homo sapiens) (UniProt P78540); test: in vitro enzyme assay to detect the production of urea directly proportional to the activity of Arginase II; type: functional; conditions: 33.3 µM; also: in the data most compounds retested in dose-response had high values
# T2 sequence (whole entry): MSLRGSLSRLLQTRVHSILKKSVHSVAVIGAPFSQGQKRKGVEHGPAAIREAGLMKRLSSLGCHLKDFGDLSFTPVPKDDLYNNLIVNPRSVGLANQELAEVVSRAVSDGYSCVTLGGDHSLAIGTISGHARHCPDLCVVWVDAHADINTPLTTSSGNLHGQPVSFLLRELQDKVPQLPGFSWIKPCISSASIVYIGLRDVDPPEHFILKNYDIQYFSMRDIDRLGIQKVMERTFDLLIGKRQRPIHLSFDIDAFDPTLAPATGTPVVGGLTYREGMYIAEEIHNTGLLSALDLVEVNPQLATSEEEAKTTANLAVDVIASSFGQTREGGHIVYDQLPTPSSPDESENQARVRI
# [6] = target: T3, Proteasome subunit beta (Trypanosoma cruzi) (UniProt O96673); test: Trypanosoma cruzi proteasome chymotrypsin-like activity (TcProtChymo) assay.; also: in the data most compounds retested in dose-response had high values; type: functional; conditions: 9.37 µM
# T3 sequence (whole entry): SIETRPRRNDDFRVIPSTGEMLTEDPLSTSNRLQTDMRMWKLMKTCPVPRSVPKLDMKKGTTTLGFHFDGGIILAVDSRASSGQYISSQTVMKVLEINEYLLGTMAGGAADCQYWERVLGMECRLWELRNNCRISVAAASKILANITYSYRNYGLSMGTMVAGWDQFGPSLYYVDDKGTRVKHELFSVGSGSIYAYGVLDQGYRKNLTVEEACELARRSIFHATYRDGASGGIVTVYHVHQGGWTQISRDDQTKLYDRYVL
# Homo sapiens = species on record: Homo sapiens; test: To identify inhibition of the IFN signalling (Jak-Stat) pathway via expression of an eGFP reporter gene under the control of an IFN-stimulated response element (ISRE) containing MxA promoter.; type: functional; conditions: 30 µM
# [7] = target: T4, Tyrosyl-tRNA synthetase, putative (Trypanosoma cruzi (strain CL Brener)) (UniProt Q4DSP6); test: Trypanosoma cruzi tyrosyl tRNA synthetase (TcYRS) _High Tyrosine SOP; type: functional; conditions: 30 µM; also: in the data most compounds retested in dose-response had high values
# T4 sequence (whole entry): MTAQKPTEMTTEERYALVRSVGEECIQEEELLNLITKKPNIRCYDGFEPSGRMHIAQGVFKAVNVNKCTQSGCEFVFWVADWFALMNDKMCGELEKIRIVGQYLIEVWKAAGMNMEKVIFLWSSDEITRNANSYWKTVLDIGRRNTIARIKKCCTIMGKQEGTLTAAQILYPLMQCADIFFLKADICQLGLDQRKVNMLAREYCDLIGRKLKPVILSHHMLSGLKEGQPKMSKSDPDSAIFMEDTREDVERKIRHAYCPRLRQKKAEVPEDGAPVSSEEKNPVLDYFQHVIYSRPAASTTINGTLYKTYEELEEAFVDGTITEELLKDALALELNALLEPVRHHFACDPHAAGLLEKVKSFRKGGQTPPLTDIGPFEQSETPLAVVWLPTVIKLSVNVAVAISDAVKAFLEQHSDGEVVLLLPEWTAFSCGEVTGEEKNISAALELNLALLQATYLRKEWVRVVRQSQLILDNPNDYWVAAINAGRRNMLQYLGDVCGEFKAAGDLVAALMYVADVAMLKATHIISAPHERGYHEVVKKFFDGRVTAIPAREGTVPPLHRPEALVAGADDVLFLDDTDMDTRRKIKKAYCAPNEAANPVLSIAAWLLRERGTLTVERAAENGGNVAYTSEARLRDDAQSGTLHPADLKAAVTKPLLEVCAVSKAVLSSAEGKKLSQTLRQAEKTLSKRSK
# [8] = target: T4, Tyrosyl-tRNA synthetase, putative (Trypanosoma cruzi (strain CL Brener)); test: Trypanosoma cruzi tyrosyl tRNA synthetase (TcYRS) SOP; type: functional; conditions: 30 µM
# [9] = target: Chromo domain-containing protein 1 (Saccharomyces cerevisiae (strain ATCC 204508 / S288c) (Baker's yeast)) (UniProt P32657); test: ScCHD-1 Enzyme Inhibition Assay; type: functional; conditions: 30 µM; also: in the data most compounds retested in dose-response had high values
# Sequence of Chromo domain-containing protein 1 (Saccharomyces cerevisiae (strain ATCC 204508 / S288c) (Baker's yeast)) (P32657 whole entry, the tested form may be a part): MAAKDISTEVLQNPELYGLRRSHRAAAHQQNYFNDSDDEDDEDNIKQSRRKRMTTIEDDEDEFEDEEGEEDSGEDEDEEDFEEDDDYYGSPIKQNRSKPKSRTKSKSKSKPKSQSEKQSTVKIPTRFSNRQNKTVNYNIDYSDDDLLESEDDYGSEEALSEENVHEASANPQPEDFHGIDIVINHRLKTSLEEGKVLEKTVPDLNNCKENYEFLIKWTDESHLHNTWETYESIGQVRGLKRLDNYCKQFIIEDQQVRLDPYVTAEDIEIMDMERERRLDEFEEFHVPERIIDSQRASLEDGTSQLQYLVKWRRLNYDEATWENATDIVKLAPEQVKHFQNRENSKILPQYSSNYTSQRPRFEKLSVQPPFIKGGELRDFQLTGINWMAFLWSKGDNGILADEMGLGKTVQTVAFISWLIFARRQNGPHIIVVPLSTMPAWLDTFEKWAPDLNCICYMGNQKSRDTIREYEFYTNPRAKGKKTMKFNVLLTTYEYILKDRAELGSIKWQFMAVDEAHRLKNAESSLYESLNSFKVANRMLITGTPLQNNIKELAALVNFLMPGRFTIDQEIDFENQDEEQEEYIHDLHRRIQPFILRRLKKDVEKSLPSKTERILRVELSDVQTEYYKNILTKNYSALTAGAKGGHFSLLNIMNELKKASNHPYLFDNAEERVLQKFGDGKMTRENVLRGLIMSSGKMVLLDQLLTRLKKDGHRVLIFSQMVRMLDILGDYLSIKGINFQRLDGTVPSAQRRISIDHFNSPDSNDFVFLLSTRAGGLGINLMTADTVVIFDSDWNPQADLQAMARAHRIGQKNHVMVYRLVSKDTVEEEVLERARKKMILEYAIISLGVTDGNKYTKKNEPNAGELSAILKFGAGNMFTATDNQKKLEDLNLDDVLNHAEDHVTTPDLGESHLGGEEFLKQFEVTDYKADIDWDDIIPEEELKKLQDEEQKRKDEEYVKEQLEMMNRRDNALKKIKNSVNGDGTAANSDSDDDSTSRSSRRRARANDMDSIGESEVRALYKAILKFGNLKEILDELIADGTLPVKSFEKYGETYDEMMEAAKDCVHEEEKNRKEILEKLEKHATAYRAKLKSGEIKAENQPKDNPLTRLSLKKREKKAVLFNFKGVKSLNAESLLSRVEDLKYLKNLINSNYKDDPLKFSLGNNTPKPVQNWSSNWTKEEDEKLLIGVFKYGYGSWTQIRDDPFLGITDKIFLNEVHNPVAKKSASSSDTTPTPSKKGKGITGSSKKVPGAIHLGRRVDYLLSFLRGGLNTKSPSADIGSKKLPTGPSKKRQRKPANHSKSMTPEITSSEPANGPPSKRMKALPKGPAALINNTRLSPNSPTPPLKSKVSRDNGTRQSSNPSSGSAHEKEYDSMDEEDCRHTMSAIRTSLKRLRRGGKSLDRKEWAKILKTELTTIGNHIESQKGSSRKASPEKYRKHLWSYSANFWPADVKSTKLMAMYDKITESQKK
Compound,Percent Effect [1],Percent Effect [2],Percent Effect [3],Percent Effect [4],Percent Effect (Trypanosoma cruzi),Percent Effect [5],Percent Effect [6],Percent Effect (Homo sapiens),Percent Effect [7],Percent Effect [8],Percent Effect [9]
COCC(=O)N1CCCC1c1cc(Nc2nnc(C)s2)nc(C)n1 (stereo not given),-7.56%,0%,-6.16%,10.2%,7.09%,-3.96%,-2.38%,8.53%,4.25%,8.97%,-5.17%
O=C(C1CCOCC1)N1CCC2(CC1)CC(Oc1ccccc1)CO2 (stereo not given),0.293%,8.22%,-6.45%,5.89%,0.595%,-5.59%,7.28%,14.1%,6.25%,16.1%,-0.343%
CCc1nnc2n1CCN(CCS(=O)(=O)c1ccccc1)C2,-7.25%,13%,6.16%,15.6%,-3.37%,1.07%,-2.87%,4.97%,0.971%,7.32%,-3.89%
N#Cc1ccc(F)c(CN2CCCC2Cn2cnc3ccccc32)c1 (stereo not given),-4.77%,-5.41%,-0.578%,-0.466%,-3.81%,-0.924%,6.46%,22.9%,1.98%,-6.1%,5.03%
CCCOc1ccc(CNC2CCCc3c2cnn3CC)cc1OC (stereo not given),-6.15%,15.2%,-7.05%,11%,6.33%,-3.04%,5.98%,2.78%,9.36%,21.5%,-12.2%
CC(C)c1nn(CC(=O)N2CCCCC2)c(=O)c2c1cnn2C(C)(C)C,-2.78%,11%,-3.21%,-1.33%,-4.31%,0.455%,16.5%,17.3%,2.15%,12.5%,-6.96%
Cc1ccc(S(=O)(=O)Nc2ccc(=O)n(C)c2)cc1,-2.01%,20.2%,-48.5%,-4.13%,2.55%,4.18%,17.1%,36%,6.4%,13.9%,-4.02%
CN(CCO)Cc1nnc(C2CCN(C3CCCCC3)CC2)n1C,-3.52%,8%,0.423%,-0.412%,-3.41%,2.08%,18.1%,10.8%,2.73%,11.1%,-6.36%
Cc1ccc(CNC(=O)CCSCc2csc(C)n2)cn1,-2.98%,17.7%,-1.48%,-3.29%,1.42%,4.18%,0.0819%,8.57%,0.493%,8.86%,-3.92%
CC(NC(=O)NCc1cccc(N2CCCC2=O)c1)c1ccccc1 (stereo not given),-2.62%,7.79%,4.82%,12.6%,3.23%,-10.7%,7.36%,-2.7%,1.91%,11.8%,-21.1%
CCN1C[C@H]2CCN(C(=O)NC3CCCC3)CC[C@H]2S1(=O)=O,2.4%,14.7%,2.73%,-7.67%,-3.54%,-5.81%,15.5%,2.2%,1.06%,5.13%,-7.62%
CC(C)C1CN(C(=O)c2ccc(C(N)=O)cc2)CCS1 (stereo not given),-4.2%,5.2%,1.75%,3.92%,-6.2%,-4.14%,6.49%,6.03%,2.15%,6.17%,0.585%
COc1cccc(CN2CCC(c3nccn3C(C)C)CC2)c1,-3.84%,15.6%,0.593%,14.9%,4.23%,-5.52%,11.5%,-3.74%,7.53%,21%,-7.09%
O=C(c1cc(Cl)cc(Cl)c1)N1CCN(c2nccs2)CC1,-2.62%,13.7%,5.26%,6.34%,0.588%,10.4%,19.2%,0.362%,4.3%,20%,-10.5%
CCNC(=O)N1CCCCC1CCNS(C)(=O)=O (stereo not given),-1.55%,5.41%,-3.93%,3.76%,8.3%,-3.33%,13.3%,6.93%,7.94%,9.76%,-1.52%
COc1cc(C)sc1C(=O)N1CC(c2cccnc2)C1,-4.73%,2.7%,4.4%,-2.39%,-3.86%,-1.91%,9.65%,-1.77%,1.59%,9.76%,-1.11%
COCC1CC2(CCN(C(=O)c3occc3C)CC2)CO1 (stereo not given),-0.186%,2.6%,22.5%,0.84%,-6.61%,4.52%,3.65%,5.99%,-2.12%,-1.28%,-1.99%
CNC(=O)c1nc2c(s1)CCN(C(=O)c1cccnc1)CC2,2.24%,0%,4.01%,3.91%,-3.67%,-50.4%,3.42%,3.61%,3.12%,5%,-2.25%
Cc1ccc(CC(=O)N2CCCC(c3cc(C)[nH]n3)C2)cn1 (stereo not given),-4.35%,13.5%,-1.96%,17.6%,5.66%,-4.25%,3.77%,12.1%,3.96%,15.8%,-0.933%
OC1CCN(Cc2c(C3CCCNC3)[nH]c3ncccc23)CC1 (stereo not given),-5.49%,12.2%,11.9%,5.12%,-5.93%,-3.94%,8.42%,-1.37%,-5.38%,9.09%,-6.12%
